# Experimental data as given in PMC11062922 (Nature Chemical Biology, 2023).
# Experiments:
# Parameters in all cases: species or system human, MV4-11 + K-562 + COLO205 + SK-N-BE2 + OVCAR-8
# NEK1 = settings: read-out: apparent Kd; compound concentrations: 100 nM and 1000 nM (sheet 'Samples'), CATDS: 0.147931725525974; n = 1
# RPS6KB1 = settings: read-out: apparent Kd; compound concentrations: 100 nM and 1000 nM (sheet 'Samples'), CATDS: 7.08215510279748E-2; n = 1
# PHKG2 = settings: read-out: apparent Kd; compound concentrations: 100 nM and 1000 nM (sheet 'Samples'), CATDS: 8.5402919050668602E-3; n = 1
# PRKACA = settings: read-out: apparent Kd; compound concentrations: 100 nM and 1000 nM (sheet 'Samples'), CATDS: 7.7130843989671599E-3; n = 1
# NEK2 = settings: read-out: apparent Kd; compound concentrations:100 nM and 1000 nM (sheet 'Samples'); n = 1
# PKMYT1 = settings: read-out: apparent Kd; compound concentrations:100 nM and 1000 nM (sheet 'Samples'); n = 1
# NCL = settings: read-out: apparent Kd; compound concentrations: 100 nM and 1000 nM (sheet 'Samples'), CATDS: 1.71627638164802E-2; n = 1
# PRKCZ = settings: read-out: apparent Kd; compound concentrations: 100 nM and 1000 nM (sheet 'Samples'), CATDS: 1.7514325716089001E-2; n = 1
# PIK3C2B = settings: read-out: apparent Kd; compound concentrations: 100 nM and 1000 nM (sheet 'Samples'), CATDS: 3.01337612448444E-2; n = 1
# NEK9 = settings: read-out: apparent Kd; compound concentrations: 100 nM and 1000 nM (sheet 'Samples'), CATDS: 2.1458730065113701E-2; n = 1
# MAP2K3 = settings: read-out: apparent Kd; compound concentrations:100 nM and 1000 nM (sheet 'Samples'); n = 1
# PIK3CB = settings: read-out: apparent Kd; compound concentrations:100 nM and 1000 nM (sheet 'Samples'); n = 1
# SLC25A5 = settings: read-out: apparent Kd; compound concentrations:100 nM and 1000 nM (sheet 'Samples'); n = 1
# MAPK3 = settings: read-out: apparent Kd; compound concentrations:100 nM and 1000 nM (sheet 'Samples'); n = 1
# CLK3 = settings: read-out: apparent Kd; compound concentrations: 100 nM and 1000 nM (sheet 'Samples'), CATDS: 1.8485003347971998E-2; n = 1
# NTRK1 = settings: read-out: apparent Kd; compound concentrations: 100 nM and 1000 nM (sheet 'Samples'), CATDS: 1.31353956305182E-2; n = 1
# RPS6KA1 = settings: read-out: apparent Kd; compound concentrations: 100 nM and 1000 nM (sheet 'Samples'), CATDS: 1.0541415060752299E-2; n = 1
# PI4KB = settings: read-out: apparent Kd; compound concentrations: 100 nM and 1000 nM (sheet 'Samples'), CATDS: 0.18067625739165599; n = 1
# FES = settings: read-out: apparent Kd; compound concentrations: 100 nM and 1000 nM (sheet 'Samples'), CATDS: 3.8230279183827799E-2; n = 1
# CAMK2G = settings: read-out: apparent Kd; compound concentrations:100 nM and 1000 nM (sheet 'Samples'); n = 1
smiles,measurement,setting,value
COc1cc(Nc2nccc(N3CCC(NC(=O)c4cccc(C#N)c4)C3)n2)cc(OC)c1OC (centres unmarked) [GSK1379751A],potency estimated from few doses,NEK1,1860 nM
O=C1N=C(NCCc2ccccc2F)S/C1=C\c1ccc2ncccc2c1 [RO4498483-000],potency estimated from few doses,RPS6KB1,1720 nM
O=C1N=C(NCc2cccs2)SC1Cc1ccc2ncccc2c1 (centres unmarked) [RO4629078-000],potency estimated from few doses,PHKG2,1040 nM
same,potency estimated from few doses,PRKACA,1470 nM
CCN(CC)CCOc1ccc(Nc2ncc3cc(-c4c(Cl)cccc4Cl)c(=O)n(C)c3n2)cc1 [SB-601273],potency estimated from few doses,NEK2,1780 nM
same,potency estimated from few doses,PKMYT1,1030 nM
Cl.Cl.Cl.c1ccc(Oc2ccc(Nc3ccnc4cc(-c5ccc(CN6CCNCC6)o5)ccc34)cc2)nc1.c1ccc(Oc2ccc(Nc3ccnc4cc(-c5ccc(CN6CCNCC6)o5)ccc34)cc2)nc1 [GW567142A],potency estimated from few doses,NCL,1970 nM
same,potency estimated from few doses,PRKCZ,1820 nM
O=S(=O)(CCOCc1ccc(-c2ccc3ncnc(Nc4ccc(OCc5cccc(F)c5)c(Cl)c4)c3c2)o1)c1ccccc1 [GW615311X],potency estimated from few doses,PIK3C2B,1160 nM
CC(C)c1nc(-c2cccc(NS(=O)(=O)c3c(F)cccc3F)c2F)c(-c2ccnc(Nc3ccc(N4CCOCC4)nc3)n2)s1 [GSK2008607A],potency estimated from few doses,NEK9,1100 nM
Nc1nc(N)c2nc(-c3ccccc3)[nH]c2n1 [SKF-12778],potency estimated from few doses,MAP2K3,2020 nM
same,potency estimated from few doses,PIK3CB,790 nM
same,potency estimated from few doses,SLC25A5,1960 nM
N#Cc1cccc(Nc2nccc(-c3cnn4ncccc34)n2)c1 [GW778894X],potency estimated from few doses,MAPK3,975 nM
CNC(=O)c1ccccc1Nc1nc(Nc2cccc(CS(C)(=O)=O)c2)ncc1C.O=CO [GSK1520489A],potency estimated from few doses,CLK3,167 nM
same,potency estimated from few doses,NTRK1,438 nM
same,potency estimated from few doses,RPS6KA1,1010 nM
CS(=O)(=O)c1ccc(-c2cnc(N)c(C(=O)Nc3ccccc3)n2)cc1 [VE-821],potency estimated from few doses,PI4KB,812 nM
CN1CCN(Cc2ccc(NC(=O)Nc3ccc(N(C)c4ccnc(Nc5ccc(CS(C)(=O)=O)cc5)n4)cc3)cc2)CC1.Cl [GW827654A],potency estimated from few doses,FES,1230 nM
Cl.Oc1ccc2ncnc(Nc3ccc(OCc4ccccc4)cc3)c2c1 [GI262866A],potency estimated from few doses,CAMK2G,385 nM
